Consider 12 compounds from PubChem BioAssay (EPA / NIEHS).

Several values for one entry are separate records, joined by “and”; a condition that tells them apart may be missing. Equal entries are not always repeated. Some structures have more than one record in an assay (separate samples or runs), and their calls can disagree. Activity calls are given as the source filed them. Rule for the calls, unless noted: active = hit-call score of the fitted dose curve at least 0.9, where 1 is the maximum; inactive = score below 0.9. Peptide text beside a SMILES is read from it.

Test system in one assay: not listed separately
Put plainly: CCTE_Shafer_MEA_dev_network_spike_peak: CCTE's Neural Network Formation Assay for Mean Number of Electrodes in Network Spike, Shafer Lab (AID 2284049).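 For AC50: fitted for loss of signal meaning fewer electrodes in network spikes than DMSO.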 The procedure, abridged:
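Rat cortical primary culture, 1.5 x 10^5 cells/well, 48-well MEA (16 electrodes/well). Dosing day 0 through DIV 12, full media/compound exchange DIV 5, 9. AxIS adaptive spike detection; AUC over days 5/7/9/12; loss-of-signal vs DMSO.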
As to `Cc1noc(NS(=O)(=O)c2ccc(N)cc2)c1C`, the compound was classed as inactive.

As a reminder, the AC50 is the concentration at which the activity in the assay is half-maximal. Consider `CCCCNS(=O)(=O)c1ccccc1`, for which the AC50 is 78.5 µM (active).

Consider `Cc1c(C(=O)c2c[nH]n(C)c2=O)ccc(S(C)(=O)=O)c1C1=NOCC1`, for which the result was inactive.

For `COC(=O)[C@H](Cc1ccccc1)NC(=O)[C@@H](N)CC(=O)O` (H-Asp-Phe-OMe), the result was inactive.

Regarding `C[N+](C)(C)CCCNS(=O)(=O)C(F)(F)C(F)(F)C(F)(F)C(F)(F)C(F)(F)C(F)(F)C(F)(F)C(F)(F)F`, the AC50 was 1.11 µM (active) and 1.4 µM (active).

The subject of a further assay is DIO2 (gene 1734). As to the kind of experiment: CCTE_GLTED_hDIO2: CCTE's human Deiodinase 2 (DIO2) Inhibition Assay, Great Lakes Toxicology and Ecology Division (GLTED) Lab (AID 2284050; active = hit-call score of the fitted dose curve at least 0.9, where 1 is the maximum). The method, then:
CCTE_GLTED_hDIO2 is a cell-free, single-readout assay designed to test the inhibitory activity of chemicals toward human iodothyronine Deiodinase type 2 (DIO2) enzyme. Enzyme is incubated in presence of test chemical for 3 hours during which uninhibited enzyme liberates free iodide from substrate. Free iodide is measured in a second step using the Sandell-Kolthoff method.CCTE_GLTED_hDIO2 is the assay component measured from the CCTE_GLTED_hDIO2 assay. It is designed to make measurements of enzyme activity, a form of enzyme reporter, as detected with absorbance signals by spectrophotometry.Data from the assay component CCTE_GLTED_hDIO2 was analyzed into 1 assay endpoint. This assay endpoint, CCTE_GLTED_hDIO2, was analyzed in the positive analysis fitting direction relative to DMSO as the negative control and baseline of activity. Using a type of enzyme reporter, loss-of-signal activity can be used to understand changes in the enzymatic activity as they relate to the gene DIO2. Furthermore, this assay endpoint can be referred to as a primary readout, because the performed assay has only produced 1 assay endpoint. To generalize the intended target to other relatable targets, this assay endpoint is annotated to the 'deiodinase' intended target family, where the subfamily is 'deiodinase Type 2'.
Human deiodinase type 2 (hDIO2) assay, developed at Great Lakes Toxicology and Ecology Division (GLTED) within the EPA's Center for Computational Toxicology and Exposure (CCTE), is designed to test the chemicals' ability to inhibit DIO2. Assay is based on iodide release measured by the Sandell-Kolthoff method and is run in 96-well plate format with assay plates run in triplicate (n=3). The method used for the deiodinase assay was largely based on Renko et al. (2012, 2015). These works describe the utilization of the SK reaction to measure deiodinase-liberated iodide in a 96-well-plate format. The SK reaction is based on the reduction of the yellow-colored cerium IV to the non-colored cerium III by arsenic, with the rate of this reaction increased in the presence of iodide in a concentration-dependent manner (Sandell and Kolthoff, 1937). Iodinated test chemicals can interfere as competitive inhibitors, or if the stock chemical has contaminating free-iodide present. Other chemicals, e.g.: nitrite, iron, and thiocyanate can interfere with the Sandell-Kolthoff reaction (see Sandell and Kolthoff, 1937).
On to `CCCCCCCCCCCCc1ccc(O)cc1`, for which the AC50 was 69.7 µM (active).

Turning to `CCCCCCCOC(=O)c1ccc(O)cc1`, the AC50 was 106 µM (active).

In the case of `CCCCCCCCCCCCCCCCCCOS(=O)(=O)O`, the AC50 is 40.6 µM (active).

Turning to `C/C=C/C=C/CCCCCCCO`, the concentration at half-maximal activity (AC50) was 19.9 µM (active).

Consider `O=C(O)c1cc(O)c2ccccc2c1O`, for which the AC50 is 51 µM (active).

Consider `CCCCC/C=C\C/C=C\CCCCCCCC(=O)O`, for which the AC50 was 36.8 µM (active).

For the compound `O=c1c(O)c(-c2ccc(O)cc2O)oc2cc(O)cc(O)c12`, the AC50 was 55.4 µM (active).

Test system in the next assay: not listed separately
As to the kind of experiment: CCTE_Shafer_MEA_dev_spike_duration_mean: CCTE's Neural Network Formation Assay for Mean Spike Duration, Shafer Lab (AID 2284051).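 For AC50: potency for a decrease in mean network spike duration versus DMSO.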 The gist of the method: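 Readout is the average length of network spikes, clustered firing across electrodes, summed over DIV 5, 7, 9 and 12 as area under the curve. Neurons from rat cortex developed networks on MEA plates under continuous 12-day exposure.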
In the case of `Cc1noc(NS(=O)(=O)c2ccc(N)cc2)c1C`, the outcome was inactive.

Consider `CCCCNS(=O)(=O)c1ccccc1`, for which the AC50 is 50.5 µM (active).

Turning to `Cc1c(C(=O)c2c[nH]n(C)c2=O)ccc(S(C)(=O)=O)c1C1=NOCC1`, the compound was called inactive.

On to `COC(=O)[C@H](Cc1ccccc1)NC(=O)[C@@H](N)CC(=O)O` (H-Asp-Phe-OMe), for which the result was inactive.

`C[N+](C)(C)CCCNS(=O)(=O)C(F)(F)C(F)(F)C(F)(F)C(F)(F)C(F)(F)C(F)(F)C(F)(F)C(F)(F)F`: the AC50 is 2.58 µM (active) and the result was inactive.

Test system in the next assay: not listed separately
As to the kind of experiment: CCTE_Shafer_MEA_dev_network_spike_duration_std: CCTE's Neural Network Formation Assay for Standard Deviation of Network Spike Duration, Shafer Lab (AID 2284052).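 Note: hits are decreases in network spike duration SD versus DMSO vehicle.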 The procedure, abridged: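 Read-out is the trapezoidal area-under-the-curve across recordings made on days 5, 7, 9 and 12, fitted in the negative direction against DMSO baseline. Neurons were primary rat cortical cells treated from day 0, with treatment renewed at each feed.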
In the case of `Cc1noc(NS(=O)(=O)c2ccc(N)cc2)c1C`, the result was inactive.

`CCCCNS(=O)(=O)c1ccccc1`: the result was inactive.

`Cc1c(C(=O)c2c[nH]n(C)c2=O)ccc(S(C)(=O)=O)c1C1=NOCC1`: the compound was called inactive.

Regarding `COC(=O)[C@H](Cc1ccccc1)NC(=O)[C@@H](N)CC(=O)O` (H-Asp-Phe-OMe), the compound was classed as inactive.

As to `C[N+](C)(C)CCCNS(=O)(=O)C(F)(F)C(F)(F)C(F)(F)C(F)(F)C(F)(F)C(F)(F)C(F)(F)C(F)(F)F`, the compound was classed as inactive.

Test system in another assay: not listed separately
As to the kind of experiment: CCTE_Shafer_MEA_dev_per_network_spike_spike_number_mean: CCTE's Neural Network Formation Assay for Mean Number of Spikes in a Network Spike, Shafer Lab (AID 2284053).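 For AC50: fitted as decrease in spikes per network spike relative to DMSO.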 The gist of the method: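 Continuous twelve-day exposure of developing rat cortical networks grown over 16 microelectrodes per well; spontaneous firing is captured at four time points, and the per-network-spike spike number is integrated over development by trapezoidal AUC.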
Turning to `Cc1noc(NS(=O)(=O)c2ccc(N)cc2)c1C`, the outcome was inactive.

For the compound `CCCCNS(=O)(=O)c1ccccc1`, the call was inactive.

With `Cc1c(C(=O)c2c[nH]n(C)c2=O)ccc(S(C)(=O)=O)c1C1=NOCC1`, the compound was classed as inactive.

Consider `COC(=O)[C@H](Cc1ccccc1)NC(=O)[C@@H](N)CC(=O)O` (H-Asp-Phe-OMe), for which the compound was called inactive.

With `C[N+](C)(C)CCCNS(=O)(=O)C(F)(F)C(F)(F)C(F)(F)C(F)(F)C(F)(F)C(F)(F)C(F)(F)C(F)(F)F`, the AC50 was 901 nM (active) and 1.36 µM (active).
